Sampled rows, rich in hits. Any-hit rate of the full collection: about 2.4%.
Pol kappa inh-1 = inhibitors of human DNA polymerase kappa; Q9UBT6; purified Pol kappa, fluorescent DNA synthesis assay, 10 min; Potency, µM (titrated, usually from 107 µM), most hits filed as inhibitors; hit rate 0.53% among 400,000; AID 588579
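First, compounds were pin-transferred onto 10 nM Pol kappa. After 15 min at room temperature, substrate was added to 50 nM final. Fluorescence was then measured kinetically at 0 and 10 min.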
Pol iota inh = blocks human DNA polymerase iota activity. Q9UNA4. Pol iota fluorescent replication assay, 10 min. Potency, µM (series often up to 115 µM), actives largely listed as inhibitors. hit rate 1% among 390,000. AID 588590
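Fluorescent replication assay read twice, at 0 min and 10 min after adding 50 nM (final) substrate. Enzyme (10 nM) and compounds were first incubated 15 min at room temperature; enzyme-free buffer wells were negative controls.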
Pol eta inh-1 = inhibitors of human DNA polymerase eta; Q9Y253; Potency, µM (titrated, usually from 114 µM), actives largely listed as inhibitors; recombinant Pol eta, fluorescent DNA replication assay; hit rate 1.2% among 390,000
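Fluorescent replication assay: 50 nM final substrate added after a 15 min room-temperature compound preincubation with 10 nM enzyme. Signal taken at 0 min and again at 10 min.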
WRN helicase inh-1 = WRN helicase (human) inhibition. WRN helicase unwinding, fluorescent forked duplex, kinetic. Potency, µM (top dose mostly 114 µM), usual class: inhibitors. hit rate 0.46% among 360,000. AID 651768; note: nearly all actives have a fitted effect of over 55% in size
Target sequence (Q14191 whole entry, looked up): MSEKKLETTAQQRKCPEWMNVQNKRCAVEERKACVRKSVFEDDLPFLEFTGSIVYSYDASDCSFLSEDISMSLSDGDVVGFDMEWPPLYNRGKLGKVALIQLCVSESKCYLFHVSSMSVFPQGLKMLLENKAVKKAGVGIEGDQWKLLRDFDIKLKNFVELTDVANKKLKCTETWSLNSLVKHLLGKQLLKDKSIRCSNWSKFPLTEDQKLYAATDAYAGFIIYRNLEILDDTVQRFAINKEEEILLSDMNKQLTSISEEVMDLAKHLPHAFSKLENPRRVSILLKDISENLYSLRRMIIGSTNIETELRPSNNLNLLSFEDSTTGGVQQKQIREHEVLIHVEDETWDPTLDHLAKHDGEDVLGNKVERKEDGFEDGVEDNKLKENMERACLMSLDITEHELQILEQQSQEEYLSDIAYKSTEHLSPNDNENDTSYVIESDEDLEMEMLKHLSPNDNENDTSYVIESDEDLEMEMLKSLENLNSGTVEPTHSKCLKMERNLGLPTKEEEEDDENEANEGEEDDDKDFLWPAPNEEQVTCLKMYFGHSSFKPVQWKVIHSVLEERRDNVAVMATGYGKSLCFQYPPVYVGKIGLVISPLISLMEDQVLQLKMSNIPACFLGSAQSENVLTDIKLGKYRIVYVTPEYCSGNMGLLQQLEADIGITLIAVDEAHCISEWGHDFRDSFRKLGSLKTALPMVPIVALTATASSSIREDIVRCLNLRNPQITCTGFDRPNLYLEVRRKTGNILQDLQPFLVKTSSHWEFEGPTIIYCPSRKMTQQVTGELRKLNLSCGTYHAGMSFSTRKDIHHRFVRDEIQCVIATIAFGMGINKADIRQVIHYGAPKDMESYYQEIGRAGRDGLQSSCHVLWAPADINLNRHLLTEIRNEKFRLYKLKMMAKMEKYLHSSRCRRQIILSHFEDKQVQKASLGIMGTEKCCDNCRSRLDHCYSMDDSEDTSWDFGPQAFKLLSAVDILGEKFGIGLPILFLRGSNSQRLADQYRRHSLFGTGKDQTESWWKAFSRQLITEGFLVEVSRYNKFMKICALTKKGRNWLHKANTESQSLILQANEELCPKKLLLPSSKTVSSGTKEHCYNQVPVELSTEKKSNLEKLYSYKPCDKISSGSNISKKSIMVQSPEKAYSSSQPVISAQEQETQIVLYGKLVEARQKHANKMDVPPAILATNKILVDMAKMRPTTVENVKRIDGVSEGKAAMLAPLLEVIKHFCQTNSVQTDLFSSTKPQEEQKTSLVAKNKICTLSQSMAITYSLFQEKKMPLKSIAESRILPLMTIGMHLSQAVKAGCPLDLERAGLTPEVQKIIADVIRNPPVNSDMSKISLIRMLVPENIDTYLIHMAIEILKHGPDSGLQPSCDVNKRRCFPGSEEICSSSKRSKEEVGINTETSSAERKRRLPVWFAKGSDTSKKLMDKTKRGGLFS
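Kinetic fluorescence helicase assay: unwinding of a quenched forked DNA duplex (100 nM final) with 2 mM ATP final raises red fluorescence (525/598 nm). Compounds sat 15 min at room temperature with 20 nM WRN beforehand.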
FEN1 inh-1 = inhibitors of human flap endonuclease 1; P39748; Recombinant FEN1 flap cleavage, fluorescence, 15 min; Potency, µM (top dose mostly 114 µM), most hits filed as inhibitors; hit rate 0.35% among 390,000; AID 588795; note: nearly all actives have a fitted effect of over 65% in size
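Reaction started by adding substrate (50 nM final) to 10 nM enzyme after 15 min room-temperature compound preincubation. Reads at 0 and 15 min, with data normalized and fitted to a four-parameter Hill equation.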
Pol beta inh = DNA polymerase beta (human) inhibition; hit rate 1.3% among 340,000; Pol beta primer extension/strand displacement, fluorescence kinetic; Potency, µM (series often up to 114 µM), actives largely listed as inhibitors
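10 nM enzyme + cpd, 15 min RT; start with substrate 50 nM final; read 0 min and after 10 min RT. Corrected, normalized data; 4-parameter Hill curve fit.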
Pol kappa inh-2 = Pol kappa (human) inhibition, cherry-pick confirmation. hit rate 76% among 920. shares compounds with Pol eta inh-1. Potency, µM, most hits filed as inhibitors. purified Pol-kappa, fluorescent strand-displacement substrate. AID 720501
Pol eta inh-2 = Pol eta (human) inhibition, cherry-pick confirmation; shares compounds with Pol eta inh-1; Pol eta primer extension, TAMRA/BHQ fluorescence, 10 min; Potency, µM, actives largely listed as inhibitors; hit rate 64% among 2,600; AID 720502
FEN1 inh-2 = FEN1 inhibition, cherry-pick retest | shares compounds with FEN1 inh-1 | FEN1 flap cleavage, TAMRA/BHQ2 fluorogenic DNA substrate | Potency, µM, most hits filed as inhibitors | hit rate 79% among 880; note: nearly all actives have a fitted effect of over 60% in size
WRN helicase inh-2 = confirmation of human WRN helicase inhibitors; shares compounds with WRN helicase inh-1; WRN helicase DNA unwinding, fluorescence kinetic; Potency, µM (doses to about 57.1 µM), hits mostly inhibitors; hit rate 63% among 610; note: nearly all actives have a fitted effect of over 65% in size
TO displacement = counter-screen for WRN helicase inhibitors: DNA binding. AID 720499. shares compounds with WRN helicase inh-1. hit rate 10% among 610. thiazole orange DNA binding displacement, fluorescence. Potency, µM (titrated, usually from 57.1 µM), usual class: inhibitors;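 note: drop in dye fluorescence marks compound binding to DNA; nearly all actives have a fitted effect of over 60% in size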
BLM counter = BLM helicase inhibition, WRN selectivity check. Potency, µM (series often up to 57.1 µM), most hits filed as inhibitors. Recombinant BLM helicase DNA unwinding, red fluorescence. hit rate 60% among 610. shares compounds with WRN helicase inh-1. AID 720503; note: nearly all actives have a fitted effect of over 60% in size
Numbers stand for hits; . = inactive; ? = inconclusive; / = no result given; [ ] = another dose, or the depositor's remark. Calls come from the whole dose curve; as a rule, active = well fitted curve in the direction sought with a large enough effect; inconclusive = small, poorly fitted or top-dose-only effect, or another doubt; inactive = no such curve, though single readings can be large; an effect the other way counts as inactive or inconclusive.

SMILES	Pol kappa inh-1	Pol iota inh	Pol eta inh-1	WRN helicase inh-1	FEN1 inh-1	Pol beta inh	Pol eta inh-2	WRN helicase inh-2	TO displacement	BLM counter	others
CC(=O)Nc1nnc(SCc2ccc(F)cc2)s1	.	.	.	.	.	.	/	/	/	/
COc1cc(/C=C2\SC(=S)N(Nc3ncc(C(F)(F)F)cc3Cl)C2=O)ccc1O	.	14µM	?	32µM	?	14µM	/	7.6µM	.	6.1µM	Pol kappa inh-2=?
COC(=O)CCc1ccc(O)cc1	.	.	.	.	.	.	/	/	/	/
COc1ccc(CN2CC(=O)N(c3ccc(C)c(C)c3)C2=S)cc1OC	?	.	.	?	?	.	/	.	.	.
CCN(CC)c1ccc(/C=C2/C(=O)c3ccc(C(=O)O)cc3C2=O)cc1	79µM	18µM	3.5µM	35µM	?	?	38	24µM	.	?	Pol kappa inh-2=7.5
Cc1ccc(-c2cc(C(=O)O)c3cc(Br)ccc3n2)o1	?	?	20µM	35.5µM	.	22.4µM	/	15.2µM	.	?
COc1ccccc1CCNc1ncnc2nc[nH]c12	?	?	/	/	.	/	/	/	/	/
NC(=O)C1CCN(C2=C(NS(=O)(=O)c3ccccc3)C(=O)c3ccccc3C2=O)CC1	.	.	.	.	.	.	/	/	/	/
O=C(O)COc1ccccc1/C=C1\SC(=S)N(NC(=O)c2ccccc2O)C1=O	32µM	7.1µM	32µM	?	?	/	?	?	.	.	Pol kappa inh-2=7.5
C/C(=N/NC(=O)c1cc2ccccc2cc1O)C1C(=O)c2ccccc2C1=O	?	32µM	14µM	45µM	50µM	?	?	15µM	3.4µM	15µM	FEN1 inh-2=60
COc1cc(/C=C2/C(=O)c3cccc([N+](=O)[O-])c3C2=O)c(Br)cc1O	.	25µM	25µM	4.2µM	?	40µM	48	?	?	?
CN1/C(=C\C(=O)c2ccco2)C(C)(C)c2ccccc21	.	?	.	?	.	.	/	.	.	.
COc1ccc2c(c1)c1nnc(SCCN3CCOCC3)nc1n2C	.	.	/	/	.	/	/	/	/	/
O=C(CNC(=O)c1ccccc1F)N/N=C/c1cc(Br)ccc1OC(=O)/C=C/c1ccco1	?	?	.	.	.	?	/	/	/	/
COc1cc2ccc(=O)oc2c(OC)c1OC	.	/	/	/	/	/	/	/	/	/
Cc1ccc(-c2csc(NC(=O)/C=C/c3ccco3)c2C(=O)O)cc1	50µM	?	28µM	40µM	.	28µM	?	?	.	?
O=C(ONc1ccc(N=NC(=O)c2ccccc2O)cc1)c1ccccc1	.	.	50µM	?	.	.	?	22µM	27µM	14µM
O=[N+]([O-])c1c(Nc2ccc(O)cc2)cc(Cl)c2nonc12	.	3.5µM	50µM	?	?	.	?	?	34µM	?
Cc1ccc(-c2ccc(/C=C3\C(=O)ON=C3c3ccccc3)o2)c([N+](=O)[O-])c1	.	32µM	28µM	40µM	.	.	85	22µM	?	22µM	Pol kappa inh-2=?
Cc1cccc(NC2SC(=O)N(c3ccccc3)C2=O)c1 (stereo unspecified)	.	.	.	.	.	.	/	/	/	/
Cc1ccnc(NC(=O)CS(=O)(=O)c2ccccc2)c1	.	.	.	.	.	.	/	/	/	/
CCCN1CCN(CCCNC(=O)c2cc3c(Cl)nc4ccccc4c3s2)CC1	.	.	.	/	45µM	.	/	/	/	/	FEN1 inh-2=?
Cc1ccccc1NC(=O)CSc1nc(O)cc(=O)n1C	.	.	.	.	.	.	/	/	/	/
O=C(c1ccccc1)c1ccc2nc(-c3ccco3)c(-c3ccco3)nc2c1	25µM	4µM	13µM	16µM	?	8.9µM	?	15µM	24µM	8.6µM	Pol kappa inh-2=?
O=C(O)CCCN1C(=O)/C(=C\c2ccco2)SC1=S	11µM	7.1µM	20µM	?	32µM	20µM	48	?	.	?	Pol kappa inh-2=42
SMILES	Pol kappa inh-1	Pol iota inh	Pol eta inh-1	WRN helicase inh-1	FEN1 inh-1	Pol beta inh	Pol eta inh-2	WRN helicase inh-2	TO displacement	BLM counter	others
O=Cc1cc2cc3c(cc2nc1Cl)OCCO3	.	.	.	.	.	.	/	/	/	/
Cc1ccccc1CCNC(=O)c1ccc2c(c1)nc1n2CCCCC1	.	.	.	/	.	.	/	/	/	/
O=C(O)CN1C(=O)/C(=C\C(Br)=C\c2ccccc2)SC1=S	?	?	8.9µM	?	?	?	24	22µM	.	22µM
O=C(O)CCCNc1cc(N2CCN(C3CCCCC3)CC2)c2noc3c2c1C(=O)c1ccccc1-3	?	?	.	/	?	20µM	?	6.8µM	.	6.1µM	FEN1 inh-2=?
CCCC/C=C/[C@H](c1ccccc1)[C@H](CO)Cc1cnc2ccccc2c1	.	.	/	/	.	/	/	/	/	/
CSc1nc(N)c2ncn([C@@H]3O[C@H](COP(=O)(O)OP(=O)(O)OP(=O)(O)O)[C@H](O)[C@H]3O)c2n1	/	.	.	/	/	.	/	/	/	/
Cc1ccc2c(c1)c(/C=C/c1cc[n+](C)cc1)c(C)n2C	.	?	.	39.8µM	?	?	/	21.5µM	.	.	FEN1 inh-2=33.8
COc1ccc(-c2onc(C)c2C)cc1S(=O)(=O)N1CCc2ccccc21	.	.	.	/	.	.	/	/	/	/
CCCN1C(=O)/C(=C\C=C2\N(CC)c3ccccc3C2(C)C)SC1=S	.	?	?	4.2µM	?	.	/	14µM	.	11µM	Pol kappa inh-2=53
Cc1c(C)n(CCC(=O)O)c2ccccc12	.	.	.	.	.	.	/	/	/	/
Nc1cc(=O)[nH]c(=S)[nH]1	.	.	/	/	.	/	/	/	/	/
Nc1ccc(S(=O)(=O)c2cc(O)c3ccccc3c2O)cc1	.	?	40µM	28µM	?	/	?	24µM	24µM	22µM	Pol kappa inh-2=84
